The source of these data is PubChem BioAssay AID651820 (National Center for Advancing Translational Sciences (NCATS), 2012).

SMILES strings stand for the structures. Hit rate of the full screen: of about 340,000 compounds, about 12,000 (3.5%) were called active. Inconclusive results (about 18%) are left out. Only a selection was taken, and actives are over-represented in it overall. Values without a mark were called inactive. The call rests on the fitted dose curve; in most records, active means well fitted inhibition curve with a large enough effect; inconclusive means small, poorly fitted or top-dose-only effect, or another doubt; inactive means no such curve, though single readings can be large or run the other way.
On the % scale 0 is the no-effect control and ±100 the full control effect; potency means the concentration at half of the fitted maximal effect.

The test in a line: qHTS Assay for Inhibitors of Hepatitis C Virus (HCV). As to conditions: Huh7.5.1 HCVcc-Cre infection, luciferase reporter, 44 h; series mostly up to 41.8 µM; activity change, negative = inhibition: at the top concentration. Summed up: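 Luciferase read-out (15 sec integration) after a 15 min room-temperature substrate step quantifies HCVcc-Cre infection. Cells, 1,000 per well, had compound added 4 h post-plating, then virus at ~0.5 moi, and were cultured 44 h.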
Take `COc1cccc(C(O)c2nc3ccccc3n2C)c1` (configuration not stated): the “activity change, negative = inhibition” value was 11.2%. As for `COc1ccccc1CC(=O)Nc1ccc(S(=O)(=O)N2CCCC2)cc1`, the “activity change, negative = inhibition” value was -19.2%.

Consider `COc1ccc(-c2c(C)cc3oc(=O)cc(-c4ccccc4)c3c2C)cc1OC`, for which the Potency was 11.2 µM (active). For `O=C(NC1CCCCC1)c1ccc2c(=O)n(CC3CCCO3)c(=O)[nH]c2c1` (configuration not stated), the “activity change, negative = inhibition” value is 10.9%. Regarding `CCN1C(=O)N[C@@H](c2ccccc2)C(C(=O)OC)=C1C`, the “activity change, negative = inhibition” value is 7.95%. Consider `CC1CCc2c(sc3nc4n(c(=O)c23)CCS4)C1` (configuration not stated), for which the “activity change, negative = inhibition” value is -20.1%. As for `CCSc1nc2sc3c(c2c(=O)n1-c1ccc(C)cc1)CCN(C)C3`, the “activity change, negative = inhibition” value was -7.22%. The same measure, in the same setting: under `COc1ccc(C(=O)CSc2nnc(-c3ccco3)o2)cc1` stands -11.4%. Take `Cc1cc(OCCCCOc2ccc(C#N)cc2)ccc1[N+](=O)[O-]`: the Potency is 8.91 µM (active). Regarding `CCc1cccc(C)c1NS(=O)(=O)c1cc(Br)cnc1N`, the Potency was 11.2 µM (active). On to `Cc1ccc(S(=O)(=O)N2[C@@H](c3cccc4ccccc34)C(C(=O)O)=C[C@H]2C(C)(C)C)cc1`, for which the “activity change, negative = inhibition” value was 10.4%. Turning to `COc1cc(C(=O)N2CCN(S(=O)(=O)c3ccc(C(C)C)cc3)CC2)ccc1OCC(=O)N1CCOCC1`, the “activity change, negative = inhibition” value was 19.6%. The same measure, in the same setting: under `CCCCn1c(=O)c(C(C)=O)c(O)c2ccccc21` stands 1.24%; under `COc1ccccc1N(C)S(=O)(=O)c1ccc(C(=O)N2CCC(C(N)=O)CC2)cc1`, -10.2%. Still for that read-out and setting: in the case of `O=C(CNC(=O)c1ccccc1Br)NNC(=O)c1cccs1` it was 9.22%; in that of `Nc1c(N(Cc2ccco2)C(=O)c2cccc(F)c2)c(=O)[nH]c(=O)n1Cc1ccccc1`, 7.23%. Same read-out and setting: in the case of `Cc1ccc(NC(=O)CN(C)C(=O)c2ccc(Cl)c(S(=O)(=O)NCc3ccco3)c2)cc1` it was -9.16%. For `O=C1CC2(CCCC2)C(=O)N1CN1CCN(S(=O)(=O)c2ccc(F)cc2F)CC1`, the “activity change, negative = inhibition” value is -2.52%. Regarding `COc1cccc(CNS(=O)(=O)c2ccc3c(c2)CC(C)N3C(=O)C2CCC2)c1` (configuration not stated), the Potency was 6.31 µM (active). For the compound `COc1ccc(-c2oc3ncnc(NCCCO)c3c2-c2ccc(OC)cc2)cc1`, the Potency is 12.6 µM (active).

Turning to `Cc1ccc(S(=O)(=O)N2CCN(c3ncnc4ccccc34)CC2)cc1`, the Potency was 8.91 µM (active).

In the case of `CNC[C@H](CC1CCCCC1)NC[C@H](NCCC1CCCC1)[C@H](C)O`, the Potency is 11.2 µM (active). Take `CC(=O)N(Cc1cc(=O)[nH]c2ccccc12)c1ccc(C)cc1C`: the “activity change, negative = inhibition” value was 19.2%. Still for that read-out and setting: under `COc1cccc(NC(=O)CSc2nnc(C3CCCCC3)n2N)c1` stands -4.82%. For the compound `CC(C)OC(=O)c1ccc(NCc2cc(O)ccc2O)cc1Cl`, the Potency is 6.31 µM (active). As to `CCOC(=O)C1=C(C)N(C[C@@H]2CC[C@@H](Cc3ccc(-c4ccccc4)cc3)O2)C(=O)NC1c1ccc([N+](=O)[O-])cc1` (some centres not stated), the Potency is 11.2 µM (active).

In the case of `Cc1ccc(C(=O)O)c(NC=O)c1OCc1ccccc1`, the “activity change, negative = inhibition” value was 14.3%. For `COc1ccc2nc3n(c(=O)c2c1)-c1ccc(Cl)cc1C(=O)NC3Cc1ccccc1` (configuration not stated), the “activity change, negative = inhibition” value was -23.3%. Take `O=C(C1Cc2ccccc2CN1C(=O)c1ccco1)N1CCN(c2ccccc2)CC1` (configuration not stated): the “activity change, negative = inhibition” value is -1.5%. The same measure, in the same setting: under `Cc1ccccc1Nc1nnc(C)c(=O)[nH]1` stands 5.21%. Turning to `O=C(Nc1ccc(N2C(=O)c3cccc4cccc(c34)C2=O)cc1)c1ccc(N2CCCCC2)c([N+](=O)[O-])c1`, the “activity change, negative = inhibition” value is 1.73%. With `COc1cnc(-c2ccccn2)nc1Oc1ccc(C(C)(C)C)cc1`, the Potency is 10 µM (active). `COc1ccc(-c2ccc(Nc3ccc(S(=O)(=O)N4CCCC4)cc3)nn2)cc1OC`: the Potency was 12.6 µM (active). On to `O=C1c2ccccc2S(=O)(=O)N1CC(O)Cn1c2ccccc2c2ccccc21` (configuration not stated), for which the “activity change, negative = inhibition” value was 12.3%. Still for that read-out and setting: under `CN(C)S(=O)(=O)c1cccc(NC(=O)Cc2ccsc2)c1` stands -5.68%; under `Cc1ccc(NC(=O)Cn2c(C)csc2=O)cc1`, 11%.

With `Cc1oc2c(F)c(F)c(F)c(F)c2c1S(=O)(=O)Nc1cccc(C(F)(F)F)c1`, the Potency is 4.47 µM (active). With `COc1cc(O)c2c(=O)c3c(O)c(O)ccc3oc2c1OC`, the “activity change, negative = inhibition” value was -35.3%. `Cn1c(=O)n(CCc2ccccc2)c(=O)c2c1nc1n2CCCN1c1ccccc1`: the “activity change, negative = inhibition” value is -15.1%. The same measure, in the same setting: in the case of `O=C(NCc1ccc2c(c1)OCO2)c1c(-c2ccsc2)sc2ccccc12` it was 6.14%. With `O=C(N[C@@H](Cc1ccccc1)C(=O)OCc1ccccc1)c1nc[nH]c1C(=O)NC1CCNCC1`, the “activity change, negative = inhibition” value was 16.1%. Same read-out and setting: under `Cc1ccc(NC(=O)CN2CCc3ccccc3C2)cc1` stands -2.8%; under `Cc1ccc(SCC(=O)Nc2ccc3c(c2)OCCO3)cc1`, 0.0256%. Take `O=C(Nc1cc(S(=O)(=O)N2CCOCC2)ccc1N1CCOCC1)c1c(F)cccc1Cl`: the “activity change, negative = inhibition” value was -1.1%. For the compound `Cc1ccc(C)c(NS(=O)(=O)c2cc(Br)cnc2N)c1`, the “activity change, negative = inhibition” value is 3.9%. `O=C(NNc1nc(N2CCCC2)nc(N2CCCC2)n1)c1ccccc1`: the “activity change, negative = inhibition” value is -16.4%. Still for that read-out and setting: under `O=C(Nc1ccc(NC(=O)c2ccc3c(c2)OCO3)cc1)c1cccc(Cl)c1` stands 3.43%; under `Cc1csc(=O)n1CCC(=O)OCC(=O)NNC(=O)c1ccc(Br)cc1`, 7.44%. Still for that read-out and setting: in the case of `CCc1cc2c(NC(Cc3ccccc3)C(=O)O)ncnc2s1` (configuration not stated) it was 8.03%. Regarding `CC(=O)Nc1ccc(SC[C@H](Cc2ccccc2)N2CC[C@@H](C)CCC2=O)cc1`, the “activity change, negative = inhibition” value is 17.1%.

In the case of `O=C(Cc1ccccc1)n1nc(-c2ccccc2)nc1NCc1ccco1`, the “activity change, negative = inhibition” value is 6.35%.

For the compound `CCCCNC(=O)CSc1nnc(-c2ccco2)n1C`, the “activity change, negative = inhibition” value is 11.8%. On to `Clc1ccc(CSc2nnc(/C=C/c3ccccc3)o2)c(Cl)c1`, for which the “activity change, negative = inhibition” value was -3.62%. For the compound `O=c1c(Cl)c(NC2CC2)cnn1-c1ccccc1`, the “activity change, negative = inhibition” value is 13.3%.

For the compound `CCOC(=O)N1CCN(Cc2nc3cc(NC(C)=O)ccc3n2C)CC1`, the “activity change, negative = inhibition” value was 10.3%.

Regarding `Cc1cccn2c(=O)c3cc(C(=O)NCC4CCCO4)c(=N)n(Cc4ccc(F)cc4)c3nc12` (configuration not stated), the Potency was 5.62 µM (active). In the case of `COc1ccc(-c2csc(Nc3ccc(O)cc3)n2)cc1`, the Potency was 12.6 µM (active).

`COc1cc(OC)cc(C(=O)NNC(=O)CNC(=O)c2ccc(Br)o2)c1`: the “activity change, negative = inhibition” value was 10.2%.

As for `CCOc1ccc2nc(N(CCN(C)C)C(=O)c3ccc4ccccc4c3)sc2c1`, the “activity change, negative = inhibition” value is -27.4%. Consider `Cc1cc2cc(CNC(=O)c3ccc(S(=O)(=O)N4CCOCC4)cc3)ccc2[nH]1`, for which the “activity change, negative = inhibition” value was -2.6%. Consider `O=C(COC(=O)c1ccc(F)c(S(=O)(=O)N2CCOCC2)c1)NCc1ccc2c(c1)OCO2`, for which the “activity change, negative = inhibition” value was -4.34%.

With `Cc1ccc(C)c(OCC(=O)NNC(=O)C2CCC2)c1`, the “activity change, negative = inhibition” value was -7.38%.
